One may read the inhibition as the relative decrease from the control value, in per cent.

Experimental findings from PubChem BioAssay AID1986 (Sanford-Burnham Center for Chemical Genomics, 2009) are described below.

This experiment is described as follows: inhibitors of HIV fusion peptide binding, primary screen, biochemical, uHTS, fluorescence dequenching (AID 1986). The conditions noted are these: cell-free peptide binding, 30 min, stronger effect = higher value.
[1] abbreviates: measured here: repeat confirmation average inhibition, at 18.6 µM.

Screen size: about 290,000 compounds; about 890 (0.31%) were called active. Rule as the data show it: active = inhibition mostly above about 52% (no sharp cut-off); inactive = mostly below about 76%. What follows is part of a selection rich in actives, with near analogues and random picks from the rest.

As to `COc1ccc(Cl)cc1Nc1nc(C)nc2c1nnn2Cc1ccccc1`, the inhibition (at 20 µM) was -1% (inactive). As for `O=C(COC(=O)c1ccc(S(=O)(=O)N2CCOCC2)cc1)NC1CCCC1`, the inhibition (at 20 µM) is 0.3% (inactive). Consider `CC(C)C1/C(=N/O)CC(c2ccccc2)NC1c1ccccc1` (stereo unspecified), for which, under “at 20 µM”, the inhibition was 0% (inactive).

`CN(Cc1cc(=O)n2ccsc2n1)Cc1nc2ccccc2c(=O)[nH]1`: the inhibition (at 20 µM) was -1.5% (inactive). As to `N#CC1(C#N)C(c2ccccc2)OC23CCCCCC2C1(C#N)C(=N)O3` (stereo unspecified), the inhibition (at 20 µM) is 10% (inactive). Turning to `COc1ccc(NC(=O)CSc2ccc3c4c(cccc24)C(=O)c2ccccc2-3)cc1`, the inhibition was 77% (active) (at 20 µM) and 96.6% under setting [1].

Regarding `O=C(O)C(Cc1ccccc1)N1C(=O)/C(=C/c2ccccc2)SC1=S` (stereo unspecified), the inhibition (at 20 µM) was 21.1% (inactive). Still for that read-out and setting: with `COC(=O)Cn1c(=NC(=O)c2ccc(S(=O)(=O)N3CCc4ccccc4C3)cc2)sc2cc(OC)ccc21` the figure was -1.3% (inactive). In the case of `Cc1c(NC(=O)/C(=C/c2cccs2)c2cccs2)c(=O)n(-c2ccccc2)n1C`, for the setting “at 20 µM”, the inhibition is 6.2% (inactive). For the molecule `Cc1c(N=C2N=C(NC(=O)c3cccs3)c3ccccc32)c(=O)n(-c2ccccc2)n1C`, for the setting “at 20 µM”, the inhibition was 75.3% (active). `CCN(CC)c1ccc(/C=C(/C#N)C(=O)NCc2ccccc2)o1`: the inhibition (at 20 µM) was 128% (inactive). As to `CCN1C(=O)/C(=C\c2ccc(-c3cccc(C(=O)OC)c3)o2)SC1=Nc1ccc(C(=O)O)cc1`, the inhibition is 51.6% (inactive) (at 20 µM) and 8.6% under setting [1]. For `O/C(=C\c1nc2ccccc2[nH]1)c1cccs1`, the inhibition (at 20 µM) was 14.3% (inactive). Still for that read-out and setting: with `CCN(CC)S(=O)(=O)c1ccc(C(=O)Nc2nnc(-c3ccco3)o2)cc1` the figure was 9.7% (inactive); with `COc1ccc(S(=O)(=O)/N=C2/NC(=O)/C(=C\c3ccco3)S2)cc1`, 60.8% (active); with `COc1ccc(/C=C(\C#N)c2nc3ccc(C)cc3[nH]2)cc1Oc1ccc(C(F)(F)F)cc1[N+](=O)[O-]`, 10% (inactive). The same measure, in the same setting: to `O=C(CCc1nc2ccccc2[nH]c1=O)N/N=C/c1ccccc1` belongs -0.5% (inactive); to `CCCCC(=O)Nc1nn(C)c2nc3c(C)cccc3cc12`, 0.6% (inactive); to `Oc1c(C=Nc2cccnc2)sc2ccccc12`, 1.4% (inactive). For the molecule `Cc1ccc(CS(=O)(=O)Cc2ccc(C(=O)NCCc3ccccc3)o2)cc1`, the inhibition (at 20 µM) is 0.5% (inactive). As to `COc1ccc(NC(=S)N(Cc2cccnc2)Cc2ccco2)cc1`, under “at 20 µM”, the inhibition was -0.6% (inactive). Still for that read-out and setting: with `NC(=S)Nc1ccc(Cl)cc1Cl` the figure was -1.7% (inactive). Take `CCCCNC(=O)CNC(=S)N(Cc1ccc(C)cc1)Cc1ccco1`: the inhibition (at 20 µM) is 2.5% (inactive). The same measure, in the same setting: with `Cc1ccc(NC(=O)c2cc(S(=O)(=O)N3CCOCC3)cn2C)cc1Cl` the figure was -0.7% (inactive); with `Cc1onc(-c2c(Cl)cccc2Cl)c1C(=O)Nc1nccs1`, -1% (inactive); with `O=[N+]([O-])c1ccc(S(=O)(=O)Nc2nc3ccccc3nc2Nc2ccccc2)cc1`, 1% (inactive). The same measure, in the same setting: to `N#C/C(=C\c1ccc(-c2ccc([N+](=O)[O-])cc2)o1)C(=O)Nc1nc(-c2cccs2)cs1` belongs -1.7% (inactive). Same read-out and setting: with `Cc1cc(/C=C(\C#N)c2nc3ccccc3[nH]2)c(C)n1C` the figure was 54% (active). On to `O=[N+]([O-])c1ccc(/C=C/C2=NN(c3ccccc3)C(c3ccco3)C2)o1` (stereo unspecified), for which, for the setting “at 20 µM”, the inhibition was 18.7% (inactive). As to `Oc1c(Br)cc(/C=N/n2c(-c3ccccc3)n[nH]c2=S)c(O)c1Br`, the inhibition (at 20 µM) is 53.2% (active).

Turning to `Cc1ccc(N=C2NC(=O)/C(=C/c3cccn3C)S2)cc1C`, the inhibition (at 20 µM) is 2.1% (inactive). As to `O=C1S/C(=C\C=C\c2ccco2)C(=O)N1c1ccccc1`, the inhibition (at 20 µM) was 54.9% (inactive) and the inhibition under setting [1] is -0.6%. Regarding `COc1cc(/C=C2\SC(=Nc3ccccc3)NC2=O)cc(Cl)c1O`, the inhibition was 90% (active) (at 20 µM) and 60.8% under setting [1]. Take `Cc1c(C(=O)O)sc2nc(/C=C/c3cccc(O)c3)[nH]c(=O)c12`: the inhibition (at 20 µM) was 5.5% (inactive). As to `Cc1ccccc1C(=O)Nc1ccc2c(C#N)c3nc4ccccc4nc3n2c1`, the inhibition (at 20 µM) is 92.7% (active). Consider `COc1ccc(OC)c(CN2CCN(S(=O)(=O)c3ccc(NC(C)=O)cc3)CC2)c1`, for which the inhibition (at 20 µM) is -1.6% (inactive). For `O=[N+]([O-])c1ccc(/C=N\NS(=O)(=O)c2ccc(F)cc2)o1`, the inhibition (at 20 µM) was 1.3% (inactive). `Clc1ccccc1/C=N/NC1=Nc2cccc3cccc1c23`: where the note is “at 20 µM”, the inhibition is 51.2% (active). In the case of `COc1ccc(Cc2noc(-c3ccc(OC)c(OC)c3)n2)cc1OC`, for the setting “at 20 µM”, the inhibition was 0.9% (inactive). In the case of `O=C(O)c1ccc2c(c1)C1C=CCC1C(c1ccncc1)N2` (stereo unspecified), the inhibition (at 20 µM) was 24.6% (inactive). Take `CCOC(=O)C1=C(C)N(CC)C(=S)NC1c1ccccc1OC(F)F` (stereo unspecified): the inhibition (at 20 µM) is -2% (inactive). Consider `COc1ccccc1CC(=O)Nc1cccc2c1CCCC2`, for which, where the note is “at 20 µM”, the inhibition is -2.5% (inactive). For `CC(C)(C)c1cc(C(=O)C[n+]2ccc(C(=O)NCCCO)cc2)cc(C(C)(C)C)c1O`, the inhibition (at 20 µM) was -4% (inactive). `c1ccc(-c2nc3ccccc3c3nncn23)cc1`: the inhibition (at 20 µM) was -1.8% (inactive). Turning to `O=C(Nc1cc(S(=O)(=O)N2CCCCC2)ccc1O)c1ccccc1NS(=O)(=O)c1ccc(F)cc1`, for the setting “at 20 µM”, the inhibition is 49.5% (inactive). Regarding `O=C(Nc1ccc(Cl)cc1C(=O)O)c1ccc2c(c1)C(=O)N(Cc1ccco1)C2=O`, the inhibition (at 20 µM) is 50% (active). Regarding `CCOC(=O)c1ccc2c(c1)C1C=CCC1C(C(=O)OCC)N2` (stereo unspecified), the inhibition (at 20 µM) is 19.8% (inactive).
